Test results published in PubChem BioAssay (NCATS).
Where “and” joins values, the source holds several entries; their conditions need not be identical. Equal values may be shown once. Inconclusive results are not listed. Calls of active or inactive are those of the source. Calls follow the shape of the dose curve; as a rule, active = well fitted inhibition curve with a large enough effect; inconclusive = small, poorly fitted or top-dose-only effect; inactive = no such curve, though single readings can be large or run the other way.

assay: Primary qHTS for inhibitors of nuclear receptor binding SET domain protein 2 (NSD2) in an RCH-ACV wild type WT cells (2C) (AID 1645877); conditions: RCH-ACV (leukaemia line) NSD2 WT (2C) viability, CellTiter-Glo, 72 h; series mostly up to 44.9 µM; activity change, negative = cell killing: at the top concentration; also: nearly all actives have a fitted effect of over 70% in size
% is scaled to controls: 0 for no effect and ±100 for the full control effect; potency is read from the fitted curve at half-maximal effect.

**Q.** With NC(=O)N/N=C/c1ccc([N+](=O)[O-])o1 as the molecule, how does the Potency read?
**A.** The Potency was 24.3 µM (active).

**Q.** For O=C1O[C@H](CO)[C@@H](O)[C@H](O)[C@H]1O, which “activity change, negative = cell killing” value is on record?
**A.** Its value is 8.64% (inactive).

**Q.** With O=C1OC(OC(=O)c2cccnc2Nc2cccc(C(F)(F)F)c2)c2ccccc21 (stereo not drawn) as the molecule, how does the “activity change, negative = cell killing” value read?
**A.** The value was 2.55% (inactive).

**Q.** For CN(N=O)C(=O)N[C@@H]1[C@@H](O)[C@H](O)[C@@H](CO)O[C@@H]1O, which Potency is on record?
**A.** Its Potency is “inactive”.

**Q.** Which activity change, negative = cell killing does the source give for NCCNCCNCCNCCN here?
**A.** The activity change, negative = cell killing was -16.9% [at 9.23 µM] (inactive).

**Q.** Which “outcome” value does the source give for N[C@H](C(=O)O)c1ccc(O)cc1 here?
**A.** The value was “inactive [at 17.3 µM]”.

**Q.** Which “activity change, negative = cell killing” value does the source give for Oc1cn2c(n1)Nc1ccc(Cl)c(Cl)c1C2 here?
**A.** The value was 5.48% [at 17.3 µM] (inactive).

**Q.** Which “activity change, negative = cell killing” value does the source give for NS(=O)(=O)c1cc2c(cc1Cl)NC(CSCc1ccccc1)=NS2(=O)=O here?
**A.** Its value is -5.76% (inactive).

**Q.** Which “activity change, negative = cell killing” value does the source give for CCCCOc1cc(C(=O)OCCN(CC)CC)ccc1N here?
**A.** Its value is -26.3% (inactive).

**Q.** With Nc1nc2c(ncn2CCC(CO)CO)c(=O)[nH]1 as the molecule, how does the Potency read?
**A.** Its Potency is “inactive”.

**Q.** With O=C(O)COc1nn(Cc2ccccc2)c2ccccc12 as the molecule, how does the “outcome” value read?
**A.** Its value is “inactive”.

**Q.** For CC(C)(C)C(=O)NCCCC(=O)O, which “outcome” value is on record?
**A.** The value was “inactive”.

**Q.** Which outcome does the source give for C[C@@H]1CC[C@@]2(OC1)O[C@H]1C[C@H]3[C@@H]4CC[C@H]5C[C@@H](O)CC[C@]5(C)[C@H]4CC(=O)[C@]3(C)[C@H]1[C@@H]2C here?
**A.** The outcome was “inactive [at 4.96 µM]”.

**Q.** Which Potency does the source give for CC[C@H]1CN2CCc3cc(OC)c(OC)cc3[C@@H]2C[C@@H]1C[C@H]1NCCc2cc(OC)c(OC)cc21 here?
**A.** The Potency was 59.6 nM (active) and 118 nM (active).

**Q.** For CCCCCCCCCCCCOS(=O)(=O)O, which “activity change, negative = cell killing” value is on record?
**A.** Its value is -9.79% (inactive).

**Q.** Which “outcome” value does the source give for O=C(Oc1ccccc1C(=O)O)c1ccccc1O here?
**A.** Its value is “inactive”.

**Q.** With COc1ccccc1O as the molecule, how does the Potency read?
**A.** The Potency was 39 µM (active).

**Q.** Which Potency does the source give for CCCCc1ncc(/C=C(\Cc2cccs2)C(=O)O)n1Cc1ccc(C(=O)O)cc1 here?
**A.** The Potency was “inactive”.

**Q.** Which Potency does the source give for CN(C)CCCN1c2ccccc2Sc2ccc(Cl)cc21 here?
**A.** Its Potency is 13.3 µM (active).

**Q.** With CSc1ccc2c(c1)N(CCC1CCCCN1C)c1ccccc1S2 (stereo not drawn) as the molecule, how does the Potency read?
**A.** The Potency was 3.76 µM (active).

**Q.** With O=C(O)Cc1sc(-c2ccccc2)nc1-c1ccc(Cl)cc1 as the molecule, how does the “activity change, negative = cell killing” value read?
**A.** The value was -3.32% (inactive).

**Q.** For CCN(CC)C(=O)Nc1ccc(OCC(O)CNC(C)(C)C)c(C(C)=O)c1 (stereo not drawn), which Potency is on record?
**A.** Its Potency is “inactive”.

**Q.** With CN(C)CCCO[C@@H]1[C@H]2OC(C)(C)O[C@H]2O[C@@H]1C(O)CO (stereo partly drawn) as the molecule, how does the “outcome” value read?
**A.** The value was “inactive”.

**Q.** Which Potency does the source give for CSc1ccc2c(c1)C(N1CCN(C)CC1)Cc1ccccc1S2 (stereo not drawn) here?
**A.** Its Potency is 15 µM (active).

**Q.** Which “activity change, negative = cell killing” value does the source give for COC(=O)[C@H]1[C@H]2C[C@@H]3c4[nH]c5cc(OC)ccc5c4CCN3C[C@H]2C[C@@H](OC(=O)COc2ccc(OC)cc2)[C@@H]1OC here?
**A.** Its value is -3.45% (inactive).

**Q.** Which “activity change, negative = cell killing” value does the source give for O=C(O)[C@H](O)c1ccccc1 here?
**A.** The value was 8.82% (inactive).

**Q.** Which “activity change, negative = cell killing” value does the source give for CCCCCCCCCCCCCCCC(=O)NCCO here?
**A.** Its value is 8.8% (inactive).

**Q.** Which “outcome” value does the source give for Cc1cccc(Nc2cc(Cl)nc(SCC(=O)O)n2)c1C here?
**A.** Its value is “inactive”.

**Q.** Which “activity change, negative = cell killing” value does the source give for C[C@@H](O)[C@H](N)C(=O)O here?
**A.** The value was 2.63% [at 17.3 µM] (inactive).

**Q.** For CC(=O)O[C@@]12CO[C@@H]1C[C@H](O)[C@@]1(C)C(=O)[C@H](O)C3=C(C)[C@@H](OC(=O)[C@H](O)[C@@H](NC(=O)OC(C)(C)C)c4ccccc4)C[C@@](O)([C@@H](OC(=O)c4ccccc4)[C@H]21)C3(C)C, which Potency is on record?
**A.** The Potency was 0.0021 µM (active).

**Q.** For C[C@H](N)[C@H](O)c1cccc(O)c1, which “outcome” value is on record?
**A.** The value was “inactive”.

**Q.** With CN1[C@@H]2CC[C@H]1CC(OC(=O)C(O)c1ccccc1)C2 (stereo partly drawn) as the molecule, how does the “activity change, negative = cell killing” value read?
**A.** The value was 4.49% (inactive).

**Q.** Which “activity change, negative = cell killing” value does the source give for CCOC(=O)c1ccc(O)cc1 here?
**A.** The value was -11.6% (inactive).
